# Test results as given in the supplement of paper PMC6555819.
# What was measured:
# Assay in all cases: PBM binding z-score (relative to random genomic background probes); higher = stronger binding; sequences stand for … in GC…GCGATTGACAGCGTAGAATGAAGG
# [1] = tested on: FXR:RXRa (NR concentration 270 nM, RXRa partner concentration 90 nM)
# How it was run: (§1)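 Binding z-scores take random background probes as their reference. They come from custom Agilent 4×180K protein-binding microarrays incubated 1 h with ligand-free nuclear receptor dimers, with antibodies against each partner (one per run) detecting binding. Scanned fluorescence was regression-normalized.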
# [2] = tested on: LXRa:RXRa (NR concentration 270 nM, RXRa partner concentration 90 nM)
# How it was run: as §1
# [3] = tested on: LXRa homodimer (NR concentration 270 nM)
# How it was run: as §1
# [4] = tested on: LXRb:RXRa (NR concentration 270 nM, RXRa partner concentration 90 nM)
# How it was run: as §1
# [5] = tested on: LXRb homodimer (NR concentration 270 nM)
# How it was run: as §1
# [6] = tested on: PPARa:RXRa (NR concentration 270 nM, RXRa partner concentration 90 nM)
# How it was run: as §1
# [7] = tested on: PPARg:RXRa (NR concentration 180 nM, RXRa partner concentration 90 nM)
# How it was run: as §1
# [8] = tested on: PPARg:RXRa 270nM:90nM, anti-RXR (NR concentration 270 nM, RXRa partner concentration 90 nM)
# How it was run: as §1
# [9] = tested on: PPARg:RXRa 30nM:10nM, anti-RXR (NR concentration 30 nM, RXRa partner concentration 10 nM)
# How it was run: as §1
# [10] = tested on: PPARg:RXRa 90nM:30nM, anti-RXR (NR concentration 90 nM, RXRa partner concentration 30 nM)
# How it was run: as §1
# [11] = tested on: PPARg:RXRa DBDmut IVT, anti-RXR (DBD mutation: RXRa K156A/R161A, NR concentration 270 nM, RXRa partner concentration 90 nM)
# How it was run: as §1
# [12] = tested on: PPARg:RXRa IVT, anti-PPARg (NR concentration 270 nM, RXRa partner concentration 90 nM)
# How it was run: as §1
# [13] = tested on: PPARg DBDmut:RXRa IVT, anti-PPARg (DBD mutation: PPARg1 K132A/R137A, NR concentration 270 nM, RXRa partner concentration 90 nM)
# How it was run: as §1
# [14] = tested on: PPARg DBDmut IVT, anti-PPARg (DBD mutation: PPARg1 K132A/R137A, NR concentration 270 nM)
# How it was run: as §1
# [15] = tested on: PPARg homodimer (NR concentration 180 nM)
# How it was run: as §1
# [16] = tested on: PXR:RXRa (NR concentration 270 nM, RXRa partner concentration 90 nM)
# How it was run: as §1
# [17] = tested on: PXR homodimer (NR concentration 270 nM)
# How it was run: as §1
# [18] = tested on: RARa:RXR (NR concentration 270 nM, RXRa partner concentration 90 nM)
# How it was run: as §1
# [19] = tested on: RARa homodimer (NR concentration 270 nM)
# How it was run: as §1
# [20] = tested on: RARb:RXRa (NR concentration 270 nM, RXRa partner concentration 90 nM)
# How it was run: as §1
Sequence,PBM binding z-score [1],PBM binding z-score [2],PBM binding z-score [3],PBM binding z-score [4],PBM binding z-score [5],PBM binding z-score [6],PBM binding z-score [7],PBM binding z-score [8],PBM binding z-score [9],PBM binding z-score [10],PBM binding z-score [11],PBM binding z-score [12],PBM binding z-score [13],PBM binding z-score [14],PBM binding z-score [15],PBM binding z-score [16],PBM binding z-score [17],PBM binding z-score [18],PBM binding z-score [19],PBM binding z-score [20]
TCTGCTAGGTCAACGATGGTGAGCTAATCTGCTA,2.96,1.8,-0.337,1.15,-0.262,2.95,2.17,3.07,1.74,2.39,4.06,4.11,0.101,-0.356,0.2,0.739,-1.18,1.68,-1.07,3.98
GTACCAAGGTGAACAGGTCGTTGATGAGTAGGCG,0.658,0.647,-0.308,0.422,-0.997,2.34,1.64,1.88,0.3,1.02,1.79,3,-0.0563,-0.667,0.811,0.437,-0.13,1.38,-0.00415,2.09
AGTCAAAGTACAGGACGAGGTAACGTAAAGCACG,0.0471,-0.247,0.0589,-0.158,-0.441,-0.0272,0.99,0.138,0.254,0.0519,-0.428,0.795,0.576,0.384,0.381,-0.161,0.4,0.278,-0.0608,0.641
CCTGCTAGGTCATGGTCGGCTAATCTACAGTATG,3.56,2.8,-0.0293,1.91,-0.492,3.56,2.32,2.78,0.716,1.99,4.22,3.41,0.753,-0.172,1.51,1.41,-0.226,2.46,-0.276,3.93
GCGACTGGGGCAAAGCAGGTTACCAGAAGGTTGG,0.766,0.129,-0.462,0.0356,-1.38,1.3,1.17,1.42,-0.461,0.594,4.49,3.54,-1.13,-0.78,0.00244,0.34,-0.469,0.321,-0.876,1.1
GGAACGAGGGCAAAGTTGATAGCGTCTGTCGACG,1.43,1.07,-0.457,0.901,-0.56,4.27,7.58,7.44,6.55,7.74,4.61,4.26,0.324,-0.0322,0.905,1.2,-0.0837,1.7,-0.604,2.48
ACTAGCAGGCCAAGGTTCACTCAAGATTAGTCCG,0.739,1.16,0.631,1.04,-0.0506,2.89,5.16,6.08,5.04,6.29,1.19,2.08,-0.0687,-0.0109,0.515,1.36,0.191,1.35,0.0605,1.62
GGAACGAGGGCATAGTTGATAGCATCTGTCGACG,0.364,0.0828,-0.66,0.126,-0.441,2.33,3.64,5,2.9,4.54,2.46,2.41,-0.0516,-0.265,0.109,0.17,-0.0429,0.19,-0.571,1.39
TCTTGTAGATAAAAGGTTAAGAAAGCCGAAGCCT,1.26,1.93,-0.0435,1.85,0.124,3.26,3.62,5.64,4.77,5.98,2.1,1.64,0.235,0.63,1.07,1.4,0.0184,1.84,0.655,1.91
ACTATTGGTTGACTTAGGGCAACCGATACGACGC,0.0585,0.381,-0.0343,0.201,0.546,0.0767,0.718,0.153,0.181,0.103,-0.408,0.507,0.7,0.813,-0.419,0.245,-0.0405,0.77,-0.0341,0.653
ACACACAGGTGAGTGAAGGTAACTCAGCTGGACG,0.469,0.195,-0.241,-0.0782,-0.78,0.352,0.931,0.0284,-0.027,-0.278,0.846,1.04,0.1,-0.00713,0.147,-0.122,-0.17,0.0752,-0.0711,0.791
CTCGAACGGTCGTGCTCAGGTGAGTATACCAAAC,-0.183,-0.208,-0.21,-0.274,-0.517,-0.309,-0.285,-0.662,-0.759,-1.01,0.143,-0.0947,-0.8,-0.726,0.0744,-0.455,-0.32,-0.252,-0.56,0.781
CCGACTGGGGCAGAAAGGTGACCATACCATCCGG,-0.198,-0.194,-0.391,-0.267,-1.39,0.838,1.34,1.98,-0.273,1.32,1.97,2.21,-0.413,-1.14,0.473,-0.192,-0.34,0.197,-0.0337,1.19
CCTTCCGGGTCAAGGTTATAGCACGGGTGGTACG,5.06,3.34,0.142,2.85,0.13,4.95,5.1,5.24,2.15,4.32,2.99,4.69,0.688,0.0375,2.1,3.7,0.341,4.25,0.928,4.1
